Screening data as filed in PubChem.
Sampled rows, rich in hits. Any-hit rate of the full collection: about 1.3%.
IL-2 act: qHTS of IL-2 Activators | IL-2 activation reporter assay, cell-based qHTS; stimulated with anti-CD3/CD4/CD28 beads; in transgenic mouse T cells | activation, % (series mostly up to about 46 µM) | 0.065% of 360,000 active
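Unstimulated transgenic mouse T cells preincubated 60 min with compound, then stimulated with anti-CD3/anti-CD4-coated beads plus anti-CD28 for 18 h at 37 degrees C. IL-2 response read as EGFP and DsRed fluorescence by plate cytometry.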
BRCA1 expr act: qHTS Assay to Identify Small Molecule Activators of BRCA1 Expression. MCF7-BRCA1-FFLuc reporter, luminescence, 48 h; response scale: scaled: vehicle 0%, 10 µM genistein 100%. Potency, µM (series often up to 46.1 µM), most hits filed as activators. 1.1% of 380,000 active; active = well fitted activation curve with a large enough effect; inconclusive = small, poorly fitted or top-dose-only effect; inactive = no such curve, though single readings can be large or run the other way; also: nearly all actives have a fitted effect of over 80% in size
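Luminescence from a BRCA1-driven firefly luciferase in MCF7 cells was read after 48 h compound exposure at 37 C. Data normalized against DMSO and a 10microM genistein activation control, then curve-fitted across the titration.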
PKM2 act: qHTS Assay for Activators of Human Muscle isoform 2 Pyruvate Kinase; Potency, µM (highest dose often 57.5 µM), hits mostly activators; purified PKM2, Kinase-Glo ATP luminescence, activation; response scale: 0% is enzyme alone, no compound; AID 1631, 2009; Pyruvate kinase PKM (Homo sapiens), P14618; 0.34% of 260,000 active; active = well fitted activation curve with a large enough effect; inconclusive = small, poorly fitted or top-dose-only effect; inactive = no such curve, though single readings can be large or run the other way; also: nearly all actives have a fitted effect of over 55% in size
Target sequence (P14618 whole entry, looked up, canonical isoform): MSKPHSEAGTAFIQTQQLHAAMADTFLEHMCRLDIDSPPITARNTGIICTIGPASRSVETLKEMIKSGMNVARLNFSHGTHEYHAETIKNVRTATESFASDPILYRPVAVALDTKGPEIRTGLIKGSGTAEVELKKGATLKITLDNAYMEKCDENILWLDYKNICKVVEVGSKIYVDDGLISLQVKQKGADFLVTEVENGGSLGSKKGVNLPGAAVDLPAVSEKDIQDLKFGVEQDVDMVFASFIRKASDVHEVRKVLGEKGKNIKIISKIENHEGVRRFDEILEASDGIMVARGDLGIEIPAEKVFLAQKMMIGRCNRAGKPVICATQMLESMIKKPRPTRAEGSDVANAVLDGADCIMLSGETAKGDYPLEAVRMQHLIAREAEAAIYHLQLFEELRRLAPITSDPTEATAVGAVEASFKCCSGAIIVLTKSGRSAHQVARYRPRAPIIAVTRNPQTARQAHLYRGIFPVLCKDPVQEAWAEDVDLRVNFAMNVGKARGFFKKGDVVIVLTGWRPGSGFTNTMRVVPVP
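Purified hPK-M2 (>95% pure) converted ADP (0.1 mM final) to ATP with 0.5 mM PEP in 50 mM imidazole pH7.2, KCl, MgCl2, Tween 20, BSA; 1 h at room temperature. ATP detected by Kinase-Glo luminescence.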
TRPML1 blocker: qHTS for Inhibitors of the Human Mucolipin Transient Receptor Potential 1 (TRPML1); Mucolipin-1 (Homo sapiens), Q9GZU1; TRPML1-inducible cells, Ca2+ dye fluorescence, FDSS; active compounds read low; inhibition of EC80 agonist-evoked calcium signal; activity change, negative = inhibition, % (test concentration not listed); 0.02% of 390,000 active; AID 624415, 2012; in the data active = activity change below about -50%; inconclusive = between about -30% and that limit;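 also: stimulus is agonist 54-4 at its EC80 concentration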
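TRPML1-DL cells, Tet-induced overnight (~16 h, 37 °C) at 1,500 cells/well, were loaded with Ca8 no-wash dye plus quencher for 45-90 min at room temperature. Compounds were pinned during FDSS kinetic reading; agonist 54-4 at EC80 (4 uM final) then added.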
TRPML1 ag: qHTS for Agonists of the Human Mucolipin Transient Receptor Potential 1 (TRPML1); Mucolipin-1 (Homo sapiens), Q9GZU1; TRPML1-expressing cells, Ca2+ dye fluorescence, FDSS; activation, % (concentration not given with the values); 0.12% of 410,000 active; AID 624414, 2012
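TRPML1-DL cells, Tet-induced overnight (~16 h, 37 degrees C), loaded 45-90 min at room temperature with Ca8 no-wash calcium dye plus quencher. FDSS fluorescence: 10 s baseline, compound pin-transfer, 110 s agonist read, then EC80 54-4 (4uM final) and 110 s antagonist read.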
PTAP TSG101 blk: qHTS Assay for Iinhibitors of HIV-1 Budding by Blocking the Interaction of PTAP/TSG101; Tumor susceptibility gene 101 protein (Homo sapiens), Q99816; Fluorescence polarization, FITC-PTAP peptide / Tsg101 binding; Potency, µM (highest dose often 115 µM), actives largely listed as inhibitors; 340,000 tested, under 10 active; AID 493005, 2010; active = well fitted inhibition curve with a large enough effect in the main read-out, with a control signal flat, not every such curve was filed as active; inconclusive = small, poorly fitted or top-dose-only effect, or effect the other way, or a change in a side signal; inactive = no such curve, though single readings can be large or run the other way
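Compounds were pin-transferred onto Tsg101 binding domain (10 uM final) in HEPES pH 7.5 buffer, then FITC-PTAP peptide was added at 50 nM final. After 20 min at RT, polarization reported peptide displacement across a qHTS concentration series.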
A number is an active result; 0 = inactive; ? = inconclusive; - = no result shown; [ ] = another dose, or the depositor's remark. Rule as the data show it, unless noted: active = activation above about 50%; inconclusive = mostly about 30% to 49%; inactive = weaker than that.

SMILES	IL-2 act	BRCA1 expr act	PKM2 act	TRPML1 blocker	TRPML1 ag	PTAP TSG101 blk
Cc1ccc(N2CCN(C(=O)C3CCN(S(=O)(=O)c4ccc5c(c4)oc(=O)n5C)CC3)CC2C)cc1 (stereo not given)	-	0	-	0	0	-
CC1Cc2nc(SCC(=O)Nc3ccc4c(c3)OCO4)n(Cc3ccccc3)c(=O)c2S1 (stereo not given)	0	11.2µM	0	0	0	0
O=c1c2ccccc2nc2ccc(NCc3ccco3)nn12	0	3.5µM	0	0	0	0
CCOc1ccc(NC(=O)Nc2ccon2)cc1	0	10µM	0	0	0	0
COc1ccc(NC(=O)Nc2cccc(OC)c2)cc1	0	11.2µM	-	0	0	0
O=C(CNC(=O)c1ccccc1)NCC(=O)OCC(=O)c1cccc2ccccc12	-	0	-	-	0	-
CC(C)(C)OC(=O)N1CCC[C@H]1C(=O)N/N=C/c1ccc2nccnc2c1	0	0	0	0	0	0
Cc1c(Cl)cccc1NC(=O)c1oc2ccc(S(=O)(=O)N3CCCCCC3)cc2c1C	-	-	-	0	0	-
Cc1cccc(CSc2ccc(-c3ccco3)nn2)c1	0	?	0	0	0	0
Cc1c(Cl)cccc1NC(=O)CCOc1ccccc1	-	-	-	0	0	-
N#C/C(C(=O)N1CCCCC1)=C1\Nc2ccccc2S1	0	8.9µM	0	0	0	0
Cc1ccc(CSc2nnc(Nc3ccc(C)cc3)s2)cc1	0	0	0	0	0	0
Cc1csc2c(N3CCCCC3)ncnc12	0	11.2µM	?	0	0	0
Cc1c(C(=O)Nc2ccc(Br)cc2F)sc2ncnc(N(C)C3CCCCC3)c12	-	-	-	0	0	-
N/C(=N\OC(=O)COc1ccc2ccccc2c1Br)c1cccnc1	-	-	0	-	-	-
COCCNC(=O)c1ccc2c(Cl)c3c(nc2c1)CCC3	0	5µM	-	0	0	0
CCn1c(SCc2nc3ccccc3c(=O)[nH]2)nc2ccccc21	0	0	0	0	0	0
COc1cc2c(cc1OC)CN(c1ccc(C(F)(F)F)cn1)CC2	0	13µM	0	0	0	0
O=C(C[n+]1c(Cl)cc(Cl)c2ccccc21)c1ccccc1	-	-	-	-	0	-
COc1ccccc1N1C(=O)S/C(=C\c2cc(C)n(C)c2C)C1=O	0	5.6µM	0	0	0	0
Cc1ccc(S(=O)(=O)n2nc(-c3ccccc3)nc2NCc2ccccc2Cl)cc1	-	0	-	0	0	-
O=C(NC1CC1)c1cc2cc3ccccc3nc2s1	0	5µM	0	0	0	0
COc1ccc(NC(=O)Nc2ccc(F)cc2F)cc1	0	10µM	0	0	0	0
CC(C)(C)n1ncc2c(=O)n(Cc3ccc(C#N)cc3F)cnc21	-	-	-	0	0	-
C(=Nc1ccc2ccccc2n1)c1cccnc1	-	0	-	-	0	-
SMILES	IL-2 act	BRCA1 expr act	PKM2 act	TRPML1 blocker	TRPML1 ag	PTAP TSG101 blk
CN(c1ccccc1)c1nc(N)c([N+](=O)[O-])c(N2CCCC2)n1	0	11µM	-	-	-	0
CCOC(=O)c1sc(N)c(C(=O)OCC)c1C	0	0	0	0	0	0
CCSc1ccc(/C(N)=N/OC(=O)c2cccs2)cn1	0	10µM	0	0	0	0
C/C(=N\NC(=O)c1c(Cl)cnn1C)c1ccc(NC(=O)c2ccc(Br)o2)cc1	0	10µM	-	0	0	0
CC1CCN(C(=O)CN2c3ccc(C(C)C)cc3-c3ccccc3S2(=O)=O)CC1	-	-	-	0	0	-
C/C(=N\NC(=O)C1CC1)c1ccc(NC(=O)c2ccc(Br)o2)cc1	-	-	0	-	-	-
Cc1ccc(NCc2nc3ccccc3n2C)cc1C	0	7.9µM	0	0	0	0
OCC[N+]1(CCc2ccccc2)CCOCC1	-	-	-	-	0	-
CN(C)c1ccc(/C=C(/C#N)C(=O)NCc2ccccc2)o1	82.8	10µM	0	0	0	?
